Experimental data published in PubChem BioAssay (Tox21).
Unmarked numbers belong to inactive results. Inconclusive results are not listed. A call without a number means that no potency is given here. Active and inactive are the calls of the source. Calls come from the whole dose curve; as a rule, active = well fitted curve in the direction sought with a large enough effect in the repeat runs; inconclusive = weak or mixed curves; inactive = no such curve, though single readings can be large; an effect the other way counts as inactive or inconclusive.

Tests used:
[1] = A CellTox Green Cytotoxicity Assay to monitor cytotoxicity in HEK293 cells - 40 hour (AID 1224871); note: nearly all actives have a fitted effect of over 45% in size
Method in brief: (§1)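 Cytotoxicity was tracked continuously in HEK293 cells by a DNA-binding dye excluded from viable cells. Compounds were transferred in DMSO 5 h after seeding; fluorescence was recorded at intervals up to 40 h.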

[2] = qHTS RealTime-Glo MT Cell Viability Assay in HEK293 cells - 16 hour (AID 1224872); note: nearly all actives have a fitted effect of over 50% in size; note: potency is the fitted concentration of half-maximal effect; for activity change, negative = cytotoxicity: top concentration of the series differs between compounds
Method in brief: (§2)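 Assay medium contained NanoLuc luciferase plus cell-permeant prosubstrate, added with HEK293 cells at 600 cells/well. After 5 h at 37 C/5% CO2 compounds were added; plates stayed at 37 C for 40 h with serial luminescence reads.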

[3] = qHTS RealTime-Glo MT Cell Viability Assay in HepG2 cells - 8 hour (AID 1224873); note: nearly all actives have a fitted effect of over 55% in size
Method in brief: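 HepG2 cells mixed with RealTime-Glo MT reagents (NanoLuc plus cell-permeant prosubstrate) were seeded at 600 cells/well, incubated 5 h at 37 C/5% CO2, then pinned with compounds in DMSO; nonlytic luminescence tracked viability during 40 h treatment.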

[4] = qHTS RealTime-Glo MT Cell Viability Assay in HEK293 cells - 40 hour (AID 1224874); conditions: RealTime-Glo luminescence; max response: hits give low values; note: nearly all actives have a fitted effect of over 50% in size; note: potency is the fitted concentration of half-maximal effect
Method in brief: (§3)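 Nonlytic bioluminescent viability monitoring. HEK293 at 600 cells/well with reagent; 5 h settle; compound transfer by pintool; plates held at 37 C and read at set time points.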

[5] = A CellTox Green Cytotoxicity Assay to monitor cytotoxicity in HEK293 cells - 24 hour (AID 1224875); note: series mostly up to about 77 µM; nearly all actives have a fitted effect of over 45% in size
Method in brief: as §1

[6] = A CellTox Green Cytotoxicity Assay to monitor cytotoxicity in HepG2 cells - 16 hour (AID 1224876); note: nearly all actives have a fitted effect of over 45% in size
Method in brief: (§4)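 Real-time, homogeneous cytotoxicity readout: dead-cell DNA staining by CellTox Green in HepG2 monolayers, fluorescence measured at timed intervals up to 40 h of continuous compound exposure.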

[7] = qHTS RealTime-Glo MT Cell Viability Assay in HepG2 cells - 32 hour (AID 1224877); note: nearly all actives have a fitted effect of over 55% in size
Method in brief: (§5)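 qHTS, HepG2, 600 cells/well, RealTime-Glo (NanoLuc + prosubstrate) added with cells; 5 h preincubation; DMSO compound addition; 37 C; luminescence at 0/8/16/24/32/40 h.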

[8] = A CellTox Green Cytotoxicity Assay to monitor cytotoxicity in HepG2 cells - 24 hour (AID 1224878); note: nearly all actives have a fitted effect of over 45% in size
Method in brief: as §4

[9] = A CellTox Green Cytotoxicity Assay to monitor cytotoxicity in HepG2 cells - 40 hour (AID 1224879); note: nearly all actives have a fitted effect of over 40% in size
Method in brief: as §4

[10] = qHTS RealTime-Glo MT Cell Viability Assay in HEK293 cells - 0 hour (AID 1224880)
Method in brief: as §3

[11] = A CellTox Green Cytotoxicity Assay to monitor cytotoxicity in HepG2 cells - 0 hour (AID 1224882); note: nearly all actives have a fitted effect of over 35% in size
Method in brief: as §4

[12] = A CellTox Green Cytotoxicity Assay to monitor cytotoxicity in HepG2 cells - 32 hour (AID 1224883); note: nearly all actives have a fitted effect of over 50% in size
Method in brief: as §4

[13] = A CellTox Green Cytotoxicity Assay to monitor cytotoxicity in HEK293 cells - 8 hour (AID 1224884); note: nearly all actives have a fitted effect of over 35% in size
Method in brief: as §1

[14] = qHTS RealTime-Glo MT Cell Viability Assay in HEK293 cells - 24 hour (AID 1224886); note: nearly all actives have a fitted effect of over 50% in size; note: potency is the fitted concentration of half-maximal effect; for activity change, negative = cytotoxicity: top concentration of the series differs between compounds
Method in brief: as §2

[15] = qHTS RealTime-Glo MT Cell Viability Assay in HEK293 cells - 8 hour (AID 1224887); note: nearly all actives have a fitted effect of over 50% in size; note: potency is the fitted concentration of half-maximal effect; for activity change, negative = cytotoxicity: top concentration of the series differs between compounds
Method in brief: as §3

[16] = A CellTox Green Cytotoxicity Assay to monitor cytotoxicity in HEK293 cells - 16 hour (AID 1224888); note: nearly all actives have a fitted effect of over 35% in size
Method in brief: as §1

[17] = qHTS RealTime-Glo MT Cell Viability Assay in HepG2 cells - 0 hour (AID 1224889); note: nearly all actives have a fitted effect of over 50% in size
Method in brief: as §5

[18] = A CellTox Green Cytotoxicity Assay to monitor cytotoxicity in HepG2 cells - 8 hour (AID 1224890); note: nearly all actives have a fitted effect of over 45% in size
Method in brief: as §4

[19] = qHTS RealTime-Glo MT Cell Viability Assay in HepG2 cells - 16 hour (AID 1224885); note: nearly all actives have a fitted effect of over 50% in size
Method in brief: as §5

[20] = A CellTox Green Cytotoxicity Assay to monitor cytotoxicity in HEK293 cells - 32 hour (AID 1224881); note: nearly all actives have a fitted effect of over 40% in size
Method in brief: as §1

BrCC1CO1 (stereo unspecified)
Potency [1]: inactive | Potency [2]: inactive | outcome [3]: inactive | max response [4]: 5.87% | Potency [5]: inactive | Potency [6]: inactive | Potency [7]: inactive | Potency [8]: inactive | Potency [9]: inactive | outcome [10]: inactive | outcome [11]: inactive | Potency [12]: inactive | Potency [13]: inactive | Potency [14]: inactive | Potency [15]: inactive | Potency [16]: inactive | outcome [17]: inactive | Potency [18]: inactive

CC(C)(C)C(=O)C(Cl)Cl
Potency [1]: inactive | Potency [2]: inactive | outcome [3]: inactive | max response [4]: -2.49% | Potency [5]: inactive | Potency [6]: inactive | Potency [7]: inactive | Potency [8]: inactive | Potency [9]: inactive | outcome [10]: inactive | outcome [11]: inactive | Potency [12]: inactive | Potency [13]: inactive | Potency [19]: inactive | Potency [14]: inactive | Potency [15]: inactive | Potency [16]: inactive | outcome [17]: inactive

OP(O)c1ccccc1
Potency [1]: inactive | Potency [2]: inactive | outcome [3]: inactive | max response [4]: 9.39% | Potency [5]: inactive | Potency [6]: inactive | Potency [7]: inactive | Potency [8]: inactive | Potency [9]: inactive | outcome [10]: inactive | outcome [11]: inactive | Potency [12]: inactive | Potency [13]: inactive | Potency [19]: inactive | Potency [14]: inactive | Potency [15]: inactive | Potency [16]: inactive | outcome [17]: inactive

N#CN=C1SCCN1Cc1ccc(Cl)nc1
Potency [1]: inactive | Potency [2]: inactive | outcome [3]: inactive | max response [4]: -3.59% | Potency [5]: inactive | Potency [6]: inactive | Potency [7]: inactive | Potency [8]: inactive | Potency [9]: inactive | outcome [10]: inactive | outcome [11]: inactive | Potency [12]: inactive | Potency [13]: inactive | Potency [19]: inactive | Potency [14]: inactive | Potency [15]: inactive | Potency [16]: inactive | outcome [17]: inactive | Potency [18]: inactive

ClCCN1CCCC1
Potency [1]: inactive | Potency [2]: inactive | outcome [3]: inactive | max response [4]: 8.04% | Potency [5]: inactive | Potency [6]: inactive | Potency [7]: inactive | Potency [8]: inactive | Potency [9]: inactive | outcome [10]: inactive | outcome [11]: inactive | Potency [12]: inactive | Potency [13]: inactive | Potency [19]: inactive | Potency [14]: inactive | Potency [15]: inactive | Potency [16]: inactive | outcome [17]: inactive | Potency [18]: inactive

C[N+]1(C)CCCCC1
Potency [1]: inactive | Potency [2]: inactive | outcome [3]: inactive | max response [4]: 19.2% | Potency [5]: inactive | Potency [6]: inactive | Potency [7]: inactive | Potency [8]: inactive | Potency [9]: inactive | outcome [10]: inactive | outcome [11]: inactive | Potency [12]: inactive | Potency [13]: inactive | Potency [19]: inactive | Potency [14]: inactive | Potency [15]: inactive | outcome [17]: inactive | Potency [18]: inactive

CN=CNc1ccc(C)cc1C
Potency [1]: inactive | Potency [2]: inactive | outcome [3]: inactive | max response [4]: 5.53% | Potency [5]: inactive | Potency [6]: inactive | Potency [7]: inactive | Potency [8]: inactive | Potency [9]: inactive | outcome [10]: inactive | Potency [20]: inactive | outcome [11]: inactive | Potency [12]: inactive | Potency [19]: inactive | Potency [14]: inactive | Potency [15]: inactive | Potency [16]: inactive | outcome [17]: inactive | Potency [18]: inactive

CCCCCCCC(=O)Cl
Potency [1]: inactive | Potency [2]: inactive | outcome [3]: inactive | max response [4]: 5.36% | Potency [5]: inactive | Potency [6]: inactive | Potency [7]: inactive | Potency [8]: inactive | Potency [9]: inactive | outcome [10]: inactive | Potency [20]: inactive | outcome [11]: inactive | Potency [12]: inactive | Potency [14]: inactive | Potency [15]: inactive | Potency [16]: inactive | outcome [17]: inactive | Potency [18]: inactive

CCCC[N+](=O)[O-]
Potency [1]: inactive | Potency [2]: inactive | outcome [3]: inactive | max response [4]: 1.79% | Potency [5]: inactive | Potency [6]: inactive | Potency [7]: inactive | Potency [8]: inactive | Potency [9]: inactive | outcome [10]: inactive | outcome [11]: inactive | Potency [12]: inactive | Potency [19]: inactive | Potency [14]: inactive | Potency [15]: inactive | Potency [16]: inactive | outcome [17]: inactive | Potency [18]: inactive

CCCCCCCCBr
Potency [1]: inactive | Potency [2]: inactive | outcome [3]: inactive | max response [4]: 2.41% | Potency [5]: inactive | Potency [6]: inactive | Potency [7]: inactive | Potency [8]: inactive | Potency [9]: inactive | outcome [10]: inactive | outcome [11]: inactive | Potency [12]: inactive | Potency [13]: inactive | Potency [19]: inactive | Potency [14]: inactive | Potency [15]: inactive | Potency [16]: inactive | outcome [17]: inactive | Potency [18]: inactive

O=c1[nH]c2ccccc2n1C1CCNCC1
Potency [1]: inactive | Potency [2]: inactive | outcome [3]: inactive | max response [4]: 2.11% | Potency [5]: inactive | Potency [6]: inactive | Potency [7]: inactive | Potency [8]: inactive | Potency [9]: inactive | outcome [10]: inactive | outcome [11]: inactive | Potency [12]: inactive | Potency [13]: inactive | Potency [19]: inactive | Potency [14]: inactive | Potency [15]: inactive | outcome [17]: inactive | Potency [18]: inactive

CCCC(C)(COC(N)=O)COC(N)=O
Potency [1]: inactive | Potency [2]: inactive | outcome [3]: inactive | max response [4]: 2.95% | Potency [5]: inactive | Potency [6]: inactive | Potency [7]: inactive | Potency [8]: inactive | Potency [9]: inactive | outcome [10]: inactive | Potency [20]: inactive | outcome [11]: inactive | Potency [12]: inactive | Potency [19]: inactive | Potency [14]: inactive | Potency [15]: inactive | outcome [17]: inactive | Potency [18]: inactive

CC(=O)OCC1=C(C(=O)O)N2C(=O)[C@@H](N)[C@H]2SC1
cytotoxicity increase [1]: -4.55% [at 15.8 µM] | activity change, negative = cytotoxicity [2]: 5.5% [at 15.8 µM] | viability change, negative = cytotoxic [3]: 1.05% [at 15.8 µM] | max response [4]: 21.8% | activity change [5]: 11.8% [at 15.8 µM, hits give high values] | cytotoxicity increase [6]: 0.706% [at 15.8 µM] | activity change, negative = cytotoxic [7]: 0.0723% [at 15.8 µM] | cytotoxicity [8]: 0.21% [at 15.8 µM] | cytotoxicity increase [9]: -2.77% [at 15.8 µM] | activity change, negative = cytotoxicity [10]: -1.9% [at 15.8 µM] | cytotoxicity [11]: -8.52% [at 15.8 µM] | cytotoxicity increase [12]: 0.0293% [at 15.8 µM] | cytotoxicity increase [13]: -3.34% [at 15.8 µM] | activity change, negative = cytotoxic [19]: 0.0339% [at 15.8 µM] | activity change, negative = cytotoxicity [14]: 11.4% [at 15.8 µM] | activity change, negative = cytotoxicity [15]: -14.1% [at 15.8 µM] | activity change [16]: 2.87% [at 15.8 µM, hits give high values] | activity change, negative = cytotoxicity [17]: -5.45% [at 15.8 µM] | cytotoxicity increase [18]: 1.96% [at 15.8 µM]

CC(Cc1ccccc1)NCCn1cnc2c1c(=O)n(C)c(=O)n2C (stereo unspecified)
Potency [1]: inactive | Potency [2]: 15.3 µM (active) | outcome [3]: inactive | Potency [4]: 24.2 µM (active) | Potency [5]: inactive | Potency [6]: inactive | Potency [7]: inactive | Potency [8]: inactive | Potency [9]: inactive | outcome [10]: inactive | outcome [11]: inactive | Potency [12]: inactive | Potency [13]: inactive | Potency [19]: inactive | Potency [14]: 21.6 µM (active) | Potency [15]: 24.2 µM (active) | Potency [16]: inactive | outcome [17]: inactive

Cn1c(CCCC(=O)O)nc2cc(N(CCCl)CCCl)ccc21
Potency [1]: inactive | Potency [2]: inactive | outcome [3]: inactive | max response [4]: 1.4% | Potency [5]: inactive | Potency [6]: inactive | Potency [7]: inactive | Potency [8]: inactive | Potency [9]: inactive | outcome [10]: inactive | outcome [11]: inactive | Potency [12]: inactive | Potency [13]: inactive | Potency [19]: inactive | Potency [14]: inactive | Potency [15]: inactive | Potency [16]: inactive | outcome [17]: inactive | Potency [18]: inactive
